Records with an inconclusive call do not appear. The source made the active and inactive calls. How the source made its calls, unless noted: active means hit-call score of the fitted dose curve at least 0.9, where 1 is the maximum; inactive means score below 0.9.
What was measured:
[1] = biological target: Nuclear respiratory factor 1 (Homo sapiens) (UniProt Q16656); assay: ATG_NRF1_CIS: Attagene CIS-FACTORIAL HepG2 Assay for human Nuclear Respiratory Factor 1 (NRF1) Orphan Gene (AID 2282987); conditions: HepG2 NRF1 cis-element reporter, Attagene multiplex; actives raise or lower the signal
Sequence of Nuclear respiratory factor 1 (Homo sapiens) (Q16656 whole entry, looked up): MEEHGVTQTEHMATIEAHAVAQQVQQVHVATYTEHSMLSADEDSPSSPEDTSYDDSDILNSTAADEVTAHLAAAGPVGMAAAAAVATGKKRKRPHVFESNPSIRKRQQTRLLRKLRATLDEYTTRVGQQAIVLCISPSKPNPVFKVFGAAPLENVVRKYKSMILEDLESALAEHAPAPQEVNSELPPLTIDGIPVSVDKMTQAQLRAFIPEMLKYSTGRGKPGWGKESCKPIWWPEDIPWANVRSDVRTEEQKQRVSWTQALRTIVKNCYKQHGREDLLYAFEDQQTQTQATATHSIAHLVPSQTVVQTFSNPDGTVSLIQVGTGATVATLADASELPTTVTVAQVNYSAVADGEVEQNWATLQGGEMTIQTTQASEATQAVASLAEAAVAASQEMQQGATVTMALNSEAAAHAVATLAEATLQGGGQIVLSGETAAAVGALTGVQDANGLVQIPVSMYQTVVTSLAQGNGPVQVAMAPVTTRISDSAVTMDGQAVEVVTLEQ
Procedure, shortened: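 Endogenous NRF1-driven reporter transcription measured in transiently transfected human HepG2 liver cells. Readout: reporter mRNA by RT-PCR and capillary electrophoresis with fluorescence detection, 24 h post-dosing. Gain or loss of signal fitted relative to DMSO baseline.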

[2] = ATG_NFI_CIS: Attagene CIS-FACTORIAL HepG2 Assay for human Nuclear Factor I (NFI) (AID 2282989); conditions: HepG2 cis-regulatory reporter, NFI response element transcription; actives raise or lower the signal
Procedure, shortened: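 HepG2, transient MRTU, 24 h exposure; RNA→cDNA→PCR→FAM label→HpaI→CE fluorescence. Bidirectional fit, DMSO = baseline.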

[3] = biological target: Myc proto-oncogene protein (Homo sapiens) (UniProt P01106); assay: ATG_Myc_CIS: Attagene CIS-FACTORIAL HepG2 Assay for human Myelocytomatosis (Myc) Proto-Oncogene Transcription Factor (AID 2282990); conditions: HepG2, Attagene cis-reporter transcription factor activity; actives raise or lower the signal
Sequence of Myc proto-oncogene protein (Homo sapiens) (P01106 whole entry, looked up, the tested form may be a part): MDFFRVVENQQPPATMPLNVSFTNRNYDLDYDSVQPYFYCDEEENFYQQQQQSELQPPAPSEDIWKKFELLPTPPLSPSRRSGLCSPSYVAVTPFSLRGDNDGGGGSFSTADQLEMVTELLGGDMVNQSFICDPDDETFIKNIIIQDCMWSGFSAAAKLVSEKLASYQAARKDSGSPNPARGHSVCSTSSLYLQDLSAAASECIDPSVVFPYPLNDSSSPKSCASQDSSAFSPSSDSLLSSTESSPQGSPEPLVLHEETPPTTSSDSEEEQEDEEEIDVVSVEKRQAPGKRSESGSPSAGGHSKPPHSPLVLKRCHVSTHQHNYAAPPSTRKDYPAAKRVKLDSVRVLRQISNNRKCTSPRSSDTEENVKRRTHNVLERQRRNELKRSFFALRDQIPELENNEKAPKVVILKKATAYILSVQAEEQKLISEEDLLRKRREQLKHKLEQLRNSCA
Procedure, shortened: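 After 24 h chemical treatment of HepG2 cells carrying multiplexed cis-regulated reporter constructs, reporter transcripts quantified by RT-PCR and capillary electrophoresis of fluorescent fragments. Gain or loss fitted against DMSO baseline.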

[4] = ATG_NF_kB_CIS: Attagene CIS-FACTORIAL HepG2 Assay for human Nuclear Factor Kappa B (NF-kB) (AID 2282991); conditions: HepG2 Attagene cis-factorial NF-kB reporter mRNA; actives raise or lower the signal
Procedure, shortened: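 Read-out: reporter transcript levels quantified by RT-PCR plus capillary electrophoresis of 6-FAM-labelled, HpaI-cut fragments. Transfected HepG2 cells, 24 h compound exposure, endogenous NF-kB-driven cis element; gain or loss scored versus DMSO.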

[5] = ATG_NRF2_ARE_CIS: Attagene CIS-FACTORIAL HepG2 Assay for human Nuclear Factor Erythroid 2 Related Factor 2 (NFR2) response to Antioxidant Response Elements (ARE) (AID 2282992); conditions: HepG2 Attagene ARE/NRF2 reporter, transcription factor activity; actives raise or lower the signal
Procedure, shortened: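 Endogenous transcription factor activity in human liver HepG2 cells is tracked via a cis-element-driven reporter within a multiplexed set. mRNA induction is read by RT-PCR and capillary electrophoresis after 24 h, with DMSO as baseline.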

[6] = ATG_Oct_MLP_CIS: Attagene CIS-FACTORIAL HepG2 Assay for human Octamer-Binding Transcription Factor (Oct) (AID 2282993); conditions: HepG2 Attagene cis-factorial Oct reporter, mRNA; actives raise or lower the signal
Procedure, shortened: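 Multiplexed cis-reporter assay in human liver HepG2 cells, 24 h incubation. Reporter RNA amplified and labelled, then resolved by capillary electrophoresis; DMSO serves as negative control and baseline.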

[7] = biological target: Cellular tumor antigen p53 (Homo sapiens) (UniProt P04637); assay: ATG_p53_CIS: Attagene CIS-FACTORIAL HepG2 Assay for human p53 Transcription Factor (AID 2282994); conditions: HepG2 p53 cis-element reporter, Attagene mRNA; actives raise or lower the signal
Sequence of Cellular tumor antigen p53 (Homo sapiens) (P04637 whole entry, looked up, the tested form may be a part): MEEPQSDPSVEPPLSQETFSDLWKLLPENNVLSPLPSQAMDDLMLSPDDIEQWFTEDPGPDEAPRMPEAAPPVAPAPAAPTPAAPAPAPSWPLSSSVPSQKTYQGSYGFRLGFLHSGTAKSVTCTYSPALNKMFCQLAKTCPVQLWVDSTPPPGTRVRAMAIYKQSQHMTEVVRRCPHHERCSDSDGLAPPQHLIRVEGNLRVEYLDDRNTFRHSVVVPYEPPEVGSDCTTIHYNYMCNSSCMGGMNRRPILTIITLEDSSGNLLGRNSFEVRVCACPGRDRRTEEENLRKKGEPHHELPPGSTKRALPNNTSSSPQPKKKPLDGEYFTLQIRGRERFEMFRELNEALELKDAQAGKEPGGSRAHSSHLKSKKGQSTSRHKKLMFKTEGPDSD
Procedure, shortened: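 Steps: transfect HepG2 with multiplexed cis reporter constructs; dose chemicals 24 h; extract RNA, reverse-transcribe, PCR-amplify reporter sequences; FAM-label, HpaI-digest, resolve fragments by CE. Activity fitted both directions relative to DMSO.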

[8] = biological target: human Peroxisome Proliferator-activated Receptor delta (PPARd), PPARD (gene 5467) (UniProt Q03181); assay: ATG_PPARd_TRANS: Attagene TRANS-FACTORIAL HepG2 Assay for human Peroxisome Proliferator-activated Receptor delta (PPARd) (AID 2283002; active means hit-call score of the fitted dose curve at least 0.9, where 1 is the maximum)
Sequence of human Peroxisome Proliferator-activated Receptor delta (PPARd), PPARD (gene 5467) (Q03181 whole entry, looked up, the tested form may be a part): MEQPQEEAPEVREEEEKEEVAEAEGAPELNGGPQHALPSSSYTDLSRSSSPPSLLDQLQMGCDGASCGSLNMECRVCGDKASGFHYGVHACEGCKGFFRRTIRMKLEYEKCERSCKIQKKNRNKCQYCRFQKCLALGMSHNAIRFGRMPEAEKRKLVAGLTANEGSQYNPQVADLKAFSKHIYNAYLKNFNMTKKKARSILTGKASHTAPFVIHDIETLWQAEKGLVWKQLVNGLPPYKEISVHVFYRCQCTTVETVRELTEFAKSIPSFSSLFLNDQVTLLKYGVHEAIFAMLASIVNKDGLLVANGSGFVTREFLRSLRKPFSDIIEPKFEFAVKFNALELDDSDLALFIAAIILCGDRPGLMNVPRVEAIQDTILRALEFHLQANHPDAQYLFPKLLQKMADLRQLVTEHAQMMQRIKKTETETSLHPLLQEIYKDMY
Procedure, shortened: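 Read-out is induced reporter mRNA, quantified by RT-PCR with fluorescent labelling and capillary electrophoresis after 24 h dosing. Cells are HepG2 transiently carrying multiple GAL4-UAS reporter units driven by exogenous NR-GAL4 chimeras; DMSO serves as baseline.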

[9] = biological target: human Retinoic Acid Receptor beta (RARb), RARB (gene 5915) (UniProt P10826); assay: ATG_RARb_TRANS: Attagene TRANS-FACTORIAL HepG2 Assay for human Retinoic Acid Receptor beta (AID 2283004; active means hit-call score of the fitted dose curve at least 0.9, where 1 is the maximum)
Sequence of human Retinoic Acid Receptor beta (RARb), RARB (gene 5915) (P10826 whole entry, looked up, the tested form may be a part): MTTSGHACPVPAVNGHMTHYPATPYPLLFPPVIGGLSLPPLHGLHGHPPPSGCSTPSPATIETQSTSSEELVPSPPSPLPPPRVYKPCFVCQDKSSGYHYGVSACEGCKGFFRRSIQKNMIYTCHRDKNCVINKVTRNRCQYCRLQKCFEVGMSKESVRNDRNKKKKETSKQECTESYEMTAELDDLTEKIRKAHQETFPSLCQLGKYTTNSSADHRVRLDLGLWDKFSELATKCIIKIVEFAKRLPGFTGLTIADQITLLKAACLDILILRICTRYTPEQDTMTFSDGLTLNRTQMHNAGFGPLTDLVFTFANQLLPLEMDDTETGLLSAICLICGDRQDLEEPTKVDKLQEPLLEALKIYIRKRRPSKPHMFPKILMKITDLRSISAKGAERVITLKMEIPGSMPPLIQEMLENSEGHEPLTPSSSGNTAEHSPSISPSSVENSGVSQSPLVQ
Procedure, shortened: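 HepG2 cells were transiently transfected with GAL4-UAS reporter units that report activity of exogenous chimeric NR-Gal4 proteins, then exposed to compound for 24 h. Reporter mRNA was quantified by RT-PCR with capillary electrophoresis fluorescence, as gain of signal over DMSO.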

[10] = biological target: Nuclear receptor subfamily 1 group I member 2 (Homo sapiens) (UniProt O75469); assay: ATG_PXR_TRANS: Attagene TRANS-FACTORIAL HepG2 Assay for human Pregnane X Receptor (PXR) (AID 2283008; active means hit-call score of the fitted dose curve at least 0.9, where 1 is the maximum)
Sequence of Nuclear receptor subfamily 1 group I member 2 (Homo sapiens) (O75469 whole entry, looked up, the tested form may be a part): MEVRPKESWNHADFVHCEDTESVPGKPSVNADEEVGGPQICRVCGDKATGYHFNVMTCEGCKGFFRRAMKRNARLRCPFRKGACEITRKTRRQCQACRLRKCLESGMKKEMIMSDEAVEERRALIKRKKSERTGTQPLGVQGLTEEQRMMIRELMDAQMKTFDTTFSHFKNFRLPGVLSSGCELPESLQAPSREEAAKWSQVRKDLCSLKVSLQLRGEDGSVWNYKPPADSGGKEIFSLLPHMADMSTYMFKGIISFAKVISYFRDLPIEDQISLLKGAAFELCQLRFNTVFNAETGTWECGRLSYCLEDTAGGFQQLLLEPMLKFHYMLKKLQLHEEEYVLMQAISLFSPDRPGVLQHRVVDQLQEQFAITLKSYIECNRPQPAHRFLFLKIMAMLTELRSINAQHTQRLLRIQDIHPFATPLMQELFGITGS
Procedure, shortened: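 HepG2 transfected (FuGene 6) with GAL4-UAS reporter units + PXR-Gal4 chimera; dosed 24 h. Total RNA → oligo(dT) RT → PCR → 6-FAM primer extension → HpaI cut → CE. Gain-of-signal vs DMSO.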

[11] = biological target: human Retinoic Acid Receptor gamma (RARg), RARG (gene 5916) (UniProt P13631); assay: ATG_RARg_TRANS: Attagene TRANS-FACTORIAL HepG2 Assay for human Retinoic Acid Receptor gamma (RARg) (AID 2283009; active means hit-call score of the fitted dose curve at least 0.9, where 1 is the maximum)
Sequence of human Retinoic Acid Receptor gamma (RARg), RARG (gene 5916) (P13631 whole entry, looked up, the tested form may be a part): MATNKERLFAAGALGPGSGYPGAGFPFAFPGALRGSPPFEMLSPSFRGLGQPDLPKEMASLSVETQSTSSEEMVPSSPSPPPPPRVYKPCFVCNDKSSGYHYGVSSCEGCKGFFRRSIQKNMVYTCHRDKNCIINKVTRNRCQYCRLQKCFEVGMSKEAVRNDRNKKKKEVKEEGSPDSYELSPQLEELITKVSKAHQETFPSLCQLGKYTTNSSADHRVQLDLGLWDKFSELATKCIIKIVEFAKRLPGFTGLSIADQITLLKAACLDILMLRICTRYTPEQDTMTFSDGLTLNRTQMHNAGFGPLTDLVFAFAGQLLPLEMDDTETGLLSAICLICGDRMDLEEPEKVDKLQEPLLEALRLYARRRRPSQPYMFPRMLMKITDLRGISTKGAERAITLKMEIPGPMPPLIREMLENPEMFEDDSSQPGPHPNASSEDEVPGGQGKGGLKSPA
Procedure, shortened: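 Gain-of-signal relative to DMSO is reported from fluorescent capillary electrophoresis of RT-PCR reporter products. These came from HepG2 cells expressing transfected RARg-GAL4 chimeras with UAS reporters, harvested 24 h after dosing.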

[12] = biological target: human Peroxisome Proliferator-activated Receptor alpha (PPARa), PPARA (gene 5465) (UniProt Q07869); assay: ATG_PPARa_TRANS: Attagene TRANS-FACTORIAL HepG2 Assay for human Peroxisome Proliferator-activated Receptor alpha (PPARa) (AID 2283001; active means hit-call score of the fitted dose curve at least 0.9, where 1 is the maximum)
Sequence of human Peroxisome Proliferator-activated Receptor alpha (PPARa), PPARA (gene 5465) (Q07869 whole entry, looked up, the tested form may be a part): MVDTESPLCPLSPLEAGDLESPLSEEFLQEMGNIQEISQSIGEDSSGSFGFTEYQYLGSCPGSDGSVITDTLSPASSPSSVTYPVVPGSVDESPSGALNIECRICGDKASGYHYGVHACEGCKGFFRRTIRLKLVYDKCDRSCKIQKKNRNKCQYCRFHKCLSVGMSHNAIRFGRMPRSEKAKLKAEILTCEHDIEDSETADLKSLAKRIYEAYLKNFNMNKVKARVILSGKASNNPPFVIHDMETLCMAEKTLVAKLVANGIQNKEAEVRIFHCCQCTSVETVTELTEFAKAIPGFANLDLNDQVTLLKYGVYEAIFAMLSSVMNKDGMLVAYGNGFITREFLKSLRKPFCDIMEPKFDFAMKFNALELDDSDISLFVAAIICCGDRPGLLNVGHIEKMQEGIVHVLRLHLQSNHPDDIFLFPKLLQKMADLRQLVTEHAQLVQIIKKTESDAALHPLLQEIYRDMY
Procedure, shortened: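 Transfected HepG2 cells treated with test chemical for 24 h. RNA isolated, reverse-transcribed with oligo(dT), PCR-amplified, FAM-labelled and HpaI-digested. Fragments sized by capillary electrophoresis; gain-of-signal fit relative to DMSO.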

[13] = BSK_3C_TissueFactor: BioMAP Diversity Plus: 3C Assay for Tissue Factor Biomarker Activity (AID 2282997); conditions: BioMAP 3C HUVEC, tissue factor biomarker readout; actives raise or lower the signal
Procedure, shortened: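 Tissue Factor measured by ELISA, 24 h after treatment of primary HUVEC in the BioMAP 3C setting.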

[14] = BSK_3C_uPAR: BioMAP Diversity Plus: 3C Assay for Urokinase-type plasminogen activator receptor (uPAR) Biomarker Activity (AID 2282998); conditions: BioMAP 3C HUVEC, uPAR biomarker ELISA; actives raise or lower the signal
Procedure, shortened: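 Dose primary human umbilical vein endothelial cells, incubate 24 h, measure cell-surface uPAR by ELISA, then fit the signal in both directions against the DMSO negative control.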

[15] = BSK_3C_VCAM1: BioMAP Diversity Plus: 3C Assay for Vascular cell adhesion molecule 1 (VCAM1) Biomarker Activity (AID 2282999); conditions: BioMAP 3C HUVEC, VCAM1 ELISA, cytokine-stimulated; actives raise or lower the signal
Procedure, shortened: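 Activity fitted in both directions relative to DMSO, with ELISA measurement of the surface marker on primary HUVEC (3C) at 24 h post-treatment; parallel SRB staining (0.1% SRB, TCA-fixed, 560 nm) flagged overt cytotoxicity.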

[16] = BSK_4H_Eotaxin3: BioMAP Diversity Plus: 4H Assay for Eotaxin 3 Biomarker Activity (AID 2283000); conditions: primary human endothelial cells (HUVEC); actives raise or lower the signal;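 on outcome: CCL26 protein level quantified by ELISA in parallel with SRB cytotoxicity check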
Procedure, shortened: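 Eotaxin-3 (CCL26) levels were measured by ELISA in HUVEC primary cultures 24 h post-dosing. Gain or loss of signal was fitted in both directions, with DMSO serving as baseline and negative control.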

[17] = read-out: Intercellular Adhesion Molecule 1 (ICAM1), ICAM1 (gene 3383); assay: BSK_3C_ICAM1: BioMAP Diversity Plus: 3C Assay for Intercellular Adhesion Molecule 1 (ICAM1) Biomarker Activity (AID 2283003); conditions: primary human endothelial cells (HUVEC); actives raise or lower the signal
Procedure, shortened: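 Using DMSO as baseline, bidirectional curve fitting was applied to ICAM-1 ELISA signals from HUVEC in the 3C system, measured 24 h after compound addition.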

[18] = biological target: Retinoic acid receptor alpha (Homo sapiens) (UniProt P10276); assay: ATG_RARa_TRANS: Attagene TRANS-FACTORIAL HepG2 Assay for human Retinoic Acid Receptor alpha (RARa) (AID 2283005; active means hit-call score of the fitted dose curve at least 0.9, where 1 is the maximum)
Sequence of Retinoic acid receptor alpha (Homo sapiens) (P10276 whole entry, looked up, the tested form may be a part): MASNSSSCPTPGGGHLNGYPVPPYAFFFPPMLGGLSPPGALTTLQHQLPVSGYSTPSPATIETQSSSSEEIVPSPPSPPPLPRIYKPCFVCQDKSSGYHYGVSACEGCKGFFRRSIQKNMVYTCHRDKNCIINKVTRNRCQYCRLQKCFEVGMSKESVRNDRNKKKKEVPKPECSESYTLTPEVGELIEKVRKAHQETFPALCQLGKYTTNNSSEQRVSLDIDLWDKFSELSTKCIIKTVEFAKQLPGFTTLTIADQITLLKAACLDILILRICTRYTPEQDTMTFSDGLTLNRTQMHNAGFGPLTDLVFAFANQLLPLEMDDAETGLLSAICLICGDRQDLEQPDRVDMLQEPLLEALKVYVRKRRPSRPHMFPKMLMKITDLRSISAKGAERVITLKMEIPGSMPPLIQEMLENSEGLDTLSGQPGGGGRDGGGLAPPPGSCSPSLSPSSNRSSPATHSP
Procedure, shortened: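 Reporter transcripts, measured by RT-PCR with fluorescent labeling and capillary electrophoresis after 24 h dosing, reflect activity of an exogenous human RARa–GAL4 fusion in transiently transfected HepG2. Fitted for increase relative to DMSO.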

[19] = BSK_3C_Proliferation: Cell Proliferation Assessment in the BioMAP Diversity Plus: 3C Assay (AID 2283006); conditions: primary human endothelial cells (HUVEC);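 further: potency may reflect either rise or fall in cell number versus DMSO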
Procedure, shortened: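 Measured here: sulforhodamine B (0.1%) staining of TCA-fixed sub-confluent umbilical vein endothelial cultures 48 h post-dosing, absorbance 560 nm. DMSO served as negative control and baseline; both signal gain and loss were modelled.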

[20] = biological target: Peroxisome proliferator-activated receptor gamma (Homo sapiens) (UniProt P37231); assay: ATG_PPARg_TRANS: Attagene TRANS-FACTORIAL HepG2 Assay for human Peroxisome Proliferator-activated Receptor-gamma (PPARg) (AID 2283007; active means hit-call score of the fitted dose curve at least 0.9, where 1 is the maximum)
Sequence of Peroxisome proliferator-activated receptor gamma (Homo sapiens) (P37231 whole entry, looked up, the tested form may be a part): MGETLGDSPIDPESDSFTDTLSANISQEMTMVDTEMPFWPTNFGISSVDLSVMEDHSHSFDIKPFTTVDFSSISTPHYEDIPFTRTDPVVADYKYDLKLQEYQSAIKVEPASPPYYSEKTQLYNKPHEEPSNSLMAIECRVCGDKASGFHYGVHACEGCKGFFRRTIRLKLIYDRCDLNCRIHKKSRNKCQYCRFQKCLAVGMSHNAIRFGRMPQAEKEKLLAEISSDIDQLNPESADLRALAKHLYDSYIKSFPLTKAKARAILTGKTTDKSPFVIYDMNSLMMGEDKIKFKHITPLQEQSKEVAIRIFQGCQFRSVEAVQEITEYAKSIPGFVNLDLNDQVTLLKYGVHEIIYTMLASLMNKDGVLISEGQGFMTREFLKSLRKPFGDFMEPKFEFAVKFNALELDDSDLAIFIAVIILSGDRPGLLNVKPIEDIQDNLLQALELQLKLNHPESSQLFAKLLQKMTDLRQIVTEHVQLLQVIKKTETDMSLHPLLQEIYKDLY
Procedure, shortened: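 Read-out: reporter mRNA induction, detected by fluorescence after RT-PCR and capillary electrophoresis. Transiently transfected human HepG2 liver cells carrying a chimeric NR-Gal4 construct were dosed for 24 h; activity was fitted upward relative to DMSO.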

## OCC1CCCO1 (centres undefined)
[1]
  outcome: inactive
[2]
  outcome: inactive
[3]
  outcome: inactive
[4]
  outcome: inactive
[5]
  outcome: inactive
[6]
  outcome: inactive
[7]
  outcome: inactive
[8]
  outcome: inactive
[9]
  outcome: inactive
[10]
  outcome: inactive
[11]
  outcome: inactive

## CN(C)C(C)(C)CO
[1]
  outcome: inactive
[2]
  outcome: inactive
[3]
  outcome: inactive
[4]
  outcome: inactive
[5]
  outcome: inactive
[6]
  outcome: inactive
[8]
  outcome: inactive
[10]
  outcome: inactive

## CN(N=O)C(=O)N[C@@H]1[C@@H](O)[C@H](O)[C@@H](CO)O[C@@H]1O
[1]
  outcome: inactive
[2]
  outcome: inactive
[3]
  outcome: inactive
[5]
  outcome: inactive
[6]
  outcome: inactive
[7]
  outcome: inactive
[12]
  outcome: inactive
[8]
  outcome: inactive
[10]
  outcome: inactive
[11]
  outcome: inactive

## OCCC(O)CO (centres undefined)
[1]
  outcome: inactive
[2]
  outcome: inactive
[3]
  outcome: inactive
[4]
  outcome: inactive
[5]
  outcome: inactive
[6]
  outcome: inactive
[7]
  outcome: inactive
[11]
  outcome: inactive

## C[C@]12CC[C@H]3C(=CCc4cc(O)ccc43)[C@@H]1CCC2=O
[1]
  outcome: inactive
[2]
  outcome: inactive
[3]
  outcome: inactive
[5]
  outcome: inactive
[6]
  outcome: inactive
[7]
  outcome: inactive
[13]
  outcome: inactive
[14]
  outcome: inactive
[15]
  outcome: inactive
[16]
  outcome: inactive
[12]
  outcome: inactive
[8]
  outcome: inactive
[17]
  outcome: inactive
[9]
  outcome: inactive
[18]
  outcome: inactive
[19]
  AC50: 32.1 µM (active)
[20]
  outcome: inactive
[10]
  AC50: 26.6 µM (active)
[11]
  outcome: inactive

## N#CCCOCCC#N
[1]
  outcome: inactive
[2]
  outcome: inactive
[3]
  outcome: inactive
[4]
  outcome: inactive
[5]
  outcome: inactive
[6]
  outcome: inactive
[7]
  outcome: inactive
[18]
  outcome: inactive
[20]
  outcome: inactive
[10]
  outcome: inactive
[11]
  outcome: inactive

## OCCCCl
[1]
  outcome: inactive
[2]
  outcome: inactive
[3]
  outcome: inactive
[4]
  outcome: inactive
[5]
  outcome: inactive
[6]
  outcome: inactive
[7]
  outcome: inactive
[8]
  outcome: inactive
[9]
  outcome: inactive
[18]
  outcome: inactive
[10]
  outcome: inactive

## Cc1cccc(C)n1
[1]
  outcome: inactive
[2]
  outcome: inactive
[3]
  outcome: inactive
[4]
  outcome: inactive
[5]
  outcome: inactive
[6]
  outcome: inactive
[7]
  outcome: inactive
[9]
  outcome: inactive
[20]
  outcome: inactive
[10]
  outcome: inactive

## Cc1ccc(O)cn1
[1]
  outcome: inactive
[2]
  outcome: inactive
[3]
  outcome: inactive
[4]
  outcome: inactive
[5]
  outcome: inactive
[6]
  outcome: inactive
[7]
  outcome: inactive
[8]
  outcome: inactive
[20]
  outcome: inactive
[10]
  outcome: inactive

## CCOCOCC
[1]
  outcome: inactive
[2]
  outcome: inactive
[3]
  outcome: inactive
[4]
  outcome: inactive
[5]
  outcome: inactive
[6]
  outcome: inactive
[7]
  outcome: inactive
[8]
  outcome: inactive
[9]
  outcome: inactive
[18]
  outcome: inactive
[20]
  outcome: inactive
[11]
  outcome: inactive

## O=C1c2c(O)ccc(Nc3ccc(CCO)cc3)c2C(=O)c2c([N+](=O)[O-])ccc(O)c21
[1]
  outcome: inactive
[2]
  outcome: inactive
[3]
  outcome: inactive
[5]
  AC50: 6.59 µM (active)
[6]
  outcome: inactive
[7]
  outcome: inactive
[13]
  AC50: 0.7 µM (active)
[14]
  AC50: 4.7 µM (active)
[15]
  AC50: 23.2 µM (active)
[16]
  AC50: 9.19 µM (active)
[12]
  outcome: inactive
[8]
  outcome: inactive
[17]
  AC50: 20 µM (active)
[9]
  outcome: inactive
[18]
  outcome: inactive
[19]
  AC50: 20 µM (active)
[20]
  AC50: 13 µM (active)
[10]
  AC50: 6.55 µM (active)
[11]
  outcome: inactive

Reference: PubChem BioAssay (EPA / NIEHS)
